Laboratory results as given in PubChem BioAssay.
Unmarked numbers belong to inactive results. The rule behind the calls is not given here.

What follows are compounds tested against Pantothenate synthetase (Mycobacterium tuberculosis (strain ATCC 25618 / H37Rv)) (UniProt P9WIL5) (assay: Coupled enzyme confirmation of inhibitors against recombinant Mtb PanC (AID 375;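 note: 0% = full reaction with vehicle and 100% = no enzyme background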)). Conditions: coupled enzyme assay; at 10 µM, hits give high values.
Chain of Pantothenate synthetase (Mycobacterium tuberculosis (strain ATCC 25618 / H37Rv)) (P9WIL5 whole entry, looked up): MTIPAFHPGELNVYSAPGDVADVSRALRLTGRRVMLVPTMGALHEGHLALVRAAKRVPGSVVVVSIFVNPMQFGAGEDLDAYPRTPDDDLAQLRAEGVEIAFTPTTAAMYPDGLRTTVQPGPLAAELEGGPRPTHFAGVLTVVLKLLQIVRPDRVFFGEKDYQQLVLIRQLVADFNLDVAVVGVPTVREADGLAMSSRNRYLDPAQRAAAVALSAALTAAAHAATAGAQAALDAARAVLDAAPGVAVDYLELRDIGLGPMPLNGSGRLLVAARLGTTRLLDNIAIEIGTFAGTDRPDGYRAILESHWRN

Row | Structure (SMILES) | inhibition [%]
1 | O=C(OCCCN1C(=O)c2ccccc2C1=O)c1ccco1 | 2
2 | Nc1nnc(-c2cn(-c3ccccc3)nc2-c2ccccc2)o1 | 0
3 | Cc1ccc(NC(=O)CC2Nc3ccccc3NC2=O)cc1Cl (stereo not given) | 0
4 | CCn1c(C)cc(=S)c2ccccc21 | 9
5 | O=C(NCCCN1CCOCC1)C1CC(=O)N(CCc2ccccc2)C1 (stereo not given) | 4
6 | Cc1cccc(-n2ncc(C#N)c2N)c1 | 1
7 | O=C1CCc2cc(S(=O)(=O)N3CCC(C(=O)NCc4ccccn4)CC3)ccc2N1 | 0
8 | CCn1c(SCC(=O)Nc2nnc(C)s2)nnc1-c1ccncc1 | 1
9 | COC(=O)Nc1nnc(CCc2ccccc2)s1 | 2
10 | CCOC(=O)c1sc(C)c2c1NC(C)(c1cccs1)NC2=O (stereo not given) | 4
11 | CC(CC(=O)NCc1ccccc1)C1CCCO1 (stereo not given) | 0
12 | O=C(CSc1nccn1Cc1ccccc1)Nc1nccs1 | 0
13 | OC[C@H]1O[C@@H](n2cnc3c(NC4CCCC4)ncnc32)[C@H](O)[C@@H]1O | 1
14 | COc1ccccc1NC(=O)c1ccc(NC(=O)CSc2nnnn2C)cc1 | 1
15 | COc1cccc(C(c2nnnn2Cc2ccccc2)N2CCN(C(=O)c3ccco3)CC2)c1OC (stereo not given) | 4
16 | CC1=NS(=O)(=O)c2cc(Cl)ccc2N1 | 6
17 | CCOc1ccc2cc(C#N)c(SCC(=O)N3CCC(C)CC3)nc2c1 | 10
18 | CCc1nnc(NC(=O)c2cccc(C(=O)Nc3nnc(CC)s3)n2)s1 | 0
19 | COc1ccc(S(=O)(=O)Nc2ccccc2SC)cc1C | 0
20 | COc1ccc(C2(C(=O)Nc3c(C)n(C)n(-c4ccccc4)c3=O)CCCC2)cc1OC | 1
21 | CN(Cc1ccco1)C(=O)Cn1c(=O)oc2cc(S(=O)(=O)NCc3ccccc3)ccc21 | 0
22 | Cc1c(C)n(C(=O)CN2CCN(c3ccccn3)CC2)c2ccccc12 | 0
23 | COc1cc(S(=O)(=O)N2CCC(N3CCCCC3)CC2)ccc1-n1cnnn1 | 3
24 | Cc1cc(NC(=O)Cn2cnc3c(cnn3C(C)(C)C)c2=O)no1 | 3
25 | CC1(C)Cc2c(sc3c2C2=NCCN2C=N3)CO1 | 0
